{"source": "PubChem BioAssay", "data": [{"target": "Neurogenic locus notch homolog protein 2 (Homo sapiens) (UniProt Q04721)", "sequence (Q04721 whole entry, looked up)": "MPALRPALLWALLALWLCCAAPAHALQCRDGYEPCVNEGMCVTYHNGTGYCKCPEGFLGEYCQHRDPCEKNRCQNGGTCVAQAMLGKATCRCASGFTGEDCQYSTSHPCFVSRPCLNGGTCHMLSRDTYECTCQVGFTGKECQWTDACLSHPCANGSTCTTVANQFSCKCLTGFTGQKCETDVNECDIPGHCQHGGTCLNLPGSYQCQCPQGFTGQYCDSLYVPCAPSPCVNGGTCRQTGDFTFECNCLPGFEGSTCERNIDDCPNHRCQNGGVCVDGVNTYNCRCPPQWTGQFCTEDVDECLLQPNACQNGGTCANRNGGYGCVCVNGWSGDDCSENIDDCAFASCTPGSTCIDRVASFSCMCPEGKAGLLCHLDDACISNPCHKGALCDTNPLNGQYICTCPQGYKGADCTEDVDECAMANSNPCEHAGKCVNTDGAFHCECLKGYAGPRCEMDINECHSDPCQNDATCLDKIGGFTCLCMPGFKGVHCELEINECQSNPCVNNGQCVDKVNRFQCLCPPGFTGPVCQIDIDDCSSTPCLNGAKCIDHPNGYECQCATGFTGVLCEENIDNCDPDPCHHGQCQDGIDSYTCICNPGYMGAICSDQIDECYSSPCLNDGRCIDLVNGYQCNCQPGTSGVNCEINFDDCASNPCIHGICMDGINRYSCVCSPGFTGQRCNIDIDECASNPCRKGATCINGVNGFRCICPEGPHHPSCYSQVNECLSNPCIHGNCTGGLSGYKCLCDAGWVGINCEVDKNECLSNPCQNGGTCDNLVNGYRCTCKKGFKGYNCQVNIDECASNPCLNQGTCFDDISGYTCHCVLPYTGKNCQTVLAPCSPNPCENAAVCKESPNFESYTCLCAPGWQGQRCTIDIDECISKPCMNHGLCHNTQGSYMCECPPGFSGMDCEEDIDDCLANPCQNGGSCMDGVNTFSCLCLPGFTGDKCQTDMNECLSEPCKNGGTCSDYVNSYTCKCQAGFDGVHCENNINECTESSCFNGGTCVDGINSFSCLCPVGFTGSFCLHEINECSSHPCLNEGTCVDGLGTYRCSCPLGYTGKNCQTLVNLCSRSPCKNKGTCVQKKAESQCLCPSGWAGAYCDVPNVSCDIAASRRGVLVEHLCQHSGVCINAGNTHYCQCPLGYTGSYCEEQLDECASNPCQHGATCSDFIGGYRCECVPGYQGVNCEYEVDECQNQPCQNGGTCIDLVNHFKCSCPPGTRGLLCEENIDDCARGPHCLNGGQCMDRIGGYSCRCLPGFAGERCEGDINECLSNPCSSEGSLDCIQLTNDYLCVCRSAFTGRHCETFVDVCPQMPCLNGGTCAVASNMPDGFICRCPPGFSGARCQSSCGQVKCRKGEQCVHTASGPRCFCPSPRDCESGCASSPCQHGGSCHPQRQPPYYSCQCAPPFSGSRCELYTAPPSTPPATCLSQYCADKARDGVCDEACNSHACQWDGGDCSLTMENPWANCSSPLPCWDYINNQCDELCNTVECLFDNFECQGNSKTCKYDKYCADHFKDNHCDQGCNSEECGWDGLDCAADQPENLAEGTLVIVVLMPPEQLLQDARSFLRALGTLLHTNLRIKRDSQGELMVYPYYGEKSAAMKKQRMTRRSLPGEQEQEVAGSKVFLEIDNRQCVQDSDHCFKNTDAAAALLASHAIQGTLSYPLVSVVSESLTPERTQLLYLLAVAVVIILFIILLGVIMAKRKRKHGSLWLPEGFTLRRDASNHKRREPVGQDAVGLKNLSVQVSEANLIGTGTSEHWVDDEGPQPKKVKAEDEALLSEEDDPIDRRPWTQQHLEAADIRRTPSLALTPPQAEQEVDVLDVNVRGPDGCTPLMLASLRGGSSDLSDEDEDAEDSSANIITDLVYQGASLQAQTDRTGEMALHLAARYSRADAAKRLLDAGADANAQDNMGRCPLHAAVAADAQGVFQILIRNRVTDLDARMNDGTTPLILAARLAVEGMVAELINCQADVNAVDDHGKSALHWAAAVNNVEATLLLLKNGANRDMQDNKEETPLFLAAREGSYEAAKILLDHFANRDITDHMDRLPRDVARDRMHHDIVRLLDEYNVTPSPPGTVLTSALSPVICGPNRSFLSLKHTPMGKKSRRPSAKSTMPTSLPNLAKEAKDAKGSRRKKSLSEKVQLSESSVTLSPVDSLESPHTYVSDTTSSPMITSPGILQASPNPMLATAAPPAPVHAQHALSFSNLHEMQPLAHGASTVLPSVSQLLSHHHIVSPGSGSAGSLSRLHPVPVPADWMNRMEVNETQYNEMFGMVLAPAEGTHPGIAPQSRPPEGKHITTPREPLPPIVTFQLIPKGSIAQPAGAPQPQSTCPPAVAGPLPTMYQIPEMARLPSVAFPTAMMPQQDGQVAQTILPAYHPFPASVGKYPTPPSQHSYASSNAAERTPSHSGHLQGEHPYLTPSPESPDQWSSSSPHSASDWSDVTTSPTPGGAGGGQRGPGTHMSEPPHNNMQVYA", "test": "Notch2 binders on small-molecule microarrays, primary screen, biochemical, small-molecule microarray, 635 nm fluorescence, stem cell growth factors (AID 1073)", "conditions": "Notch2 binding, higher = more signal", "values": [{"smiles": "COc1ccc([Si](C)(C)[C@H]2[C@H](CCn3cc(CCO)nn3)O[C@@]3(C(=O)N(Cc4ccc(N5CCOC5=O)cc4)c4ccccc43)[C@@H]2C)cc1", "composite z-score": 0.14}, {"smiles": "CC(=O)Nc1cc(Br)ccc1C(=O)O", "composite z-score": 0.425}, {"smiles": "CN1CCC(CCCO)=CC1c1ccc(CN2CCCC2)cc1", "note": "(stereo not drawn)", "composite z-score": 1.12}, {"smiles": "COCCOC(=O)N1C(=O)[C@@]2(c3ccccc31)[C@H](C(=O)Nc1nc3ccccc3s1)[C@H]1C(=O)O[C@H](c3ccccc3)[C@H](c3ccccc3)N1[C@@H]2c1ccc(OCCO)cc1", "composite z-score": 0.907}, {"smiles": "COC(=O)c1ccc(C(O)C2C=CC3C(=O)N(C)C(=O)C3N2NC(=O)OC(C)(C)C)o1", "note": "(stereo not drawn)", "composite z-score": 1.48}, {"smiles": "O=C1OCCC=C[C@H]2OC34C=CCN(Cc5ccccc5)C(=O)[C@H]3N(CCCCCCO)C(=O)[C@@H]4C12", "note": "(stereo partly drawn)", "composite z-score": -0.91}, {"smiles": "CC(C)N1C(=O)c2ccccc2[C@@H](C(=O)NCCCN(C)C)[C@@H]1c1ccc(CO)cc1", "composite z-score": 0.102}]}, {"target": "Pro-neuregulin-1, membrane-bound isoform (Homo sapiens) (UniProt Q02297)", "sequence (Q02297 whole entry, looked up, canonical isoform)": "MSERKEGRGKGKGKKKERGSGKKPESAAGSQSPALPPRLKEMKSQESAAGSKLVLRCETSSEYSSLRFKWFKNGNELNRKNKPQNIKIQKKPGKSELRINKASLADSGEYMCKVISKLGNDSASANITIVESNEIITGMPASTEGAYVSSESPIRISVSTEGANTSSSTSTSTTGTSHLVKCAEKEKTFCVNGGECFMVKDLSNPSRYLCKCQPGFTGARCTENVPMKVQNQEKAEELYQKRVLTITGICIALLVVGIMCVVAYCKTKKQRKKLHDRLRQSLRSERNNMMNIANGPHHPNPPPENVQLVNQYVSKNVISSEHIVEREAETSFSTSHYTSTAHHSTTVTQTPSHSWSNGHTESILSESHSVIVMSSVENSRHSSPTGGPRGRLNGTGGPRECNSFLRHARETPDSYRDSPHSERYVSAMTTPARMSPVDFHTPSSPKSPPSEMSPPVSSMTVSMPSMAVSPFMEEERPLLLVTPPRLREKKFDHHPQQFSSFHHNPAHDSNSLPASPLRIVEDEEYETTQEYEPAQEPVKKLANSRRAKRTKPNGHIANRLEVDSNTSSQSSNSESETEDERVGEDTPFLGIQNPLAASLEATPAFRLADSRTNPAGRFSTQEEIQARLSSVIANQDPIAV", "test": "NRG1 binders on small-molecule microarrays, primary screen, psychiatric disease protein project, biochemical, small-molecule microarray, fluorescence 635/667 (AID 1075);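 note: score combines 667 nm spot fluorescence with signal to noise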", "conditions": "NRG1 binding, 635 nm fluorescence, higher = more signal", "values": [{"smiles": "Cc1ccc(S[C@]2(C(=O)NCc3ccccc3)CC(=O)N(Cc3ccccc3)[C@@H]2c2ccc(CO)cc2)cc1", "composite z-score": 1.33}, {"smiles": "C=C(C(=O)CC[C@H](OC(C)=O)c1ccc(OCCO)cc1)C(C)C", "composite z-score": 0.0987}, {"smiles": "Cc1ccc(S[C@]2(C(=O)NCC(C)C)CC(=O)N(Cc3ccccc3)[C@@H]2c2ccc(CO)cc2I)cc1", "composite z-score": 0.892}, {"smiles": "O=C1N(CCS(=O)(=O)c2ccccc2)c2ccccc2C[C@@]12COC(c1ccc(OCCCO)cc1)=N2", "composite z-score": 1.11}, {"smiles": "CCOC(=O)C[C@H]1[C@H](OC(=O)c2ccc(-c3ccccc3)cc2)[C@@H](NC(=O)Cc2ccc(OC)cc2)c2cc(OCCCO)ccc2N1C(=O)c1ccc2ccccc2n1", "composite z-score": 0.33}, {"smiles": "C=CCNC(=O)[C@@H]1[C@H]2C(=O)O[C@H](c3ccccc3)[C@H](c3ccccc3)N2[C@H](c2ccc(OCCO)cc2)[C@@]12C(=O)Nc1ccccc12", "composite z-score": 1.51}, {"smiles": "COCCOC(=O)N1C(=O)[C@@]2(c3cc(C#CCNC(N)=O)ccc31)[C@H](c1ccccc1OCCO)N1[C@H](c3ccccc3)[C@H](c3ccccc3)OC(=O)[C@H]1[C@@H]2C(N)=O", "composite z-score": 0.429}, {"smiles": "COC(=O)[C@@]1(Cc2ccc(F)cc2)[C@H]2c3cc(C(=O)N4CCCC4)n(Cc4cccc5ccccc45)c3C[C@H]2CN1C(=O)c1ccccc1", "composite z-score": 2.16}, {"smiles": "CC(C)CNC(=O)[C@@]1(c2ccc([N+](=O)[O-])cc2)CC(=O)N(CC23CC4CC(CC(C4)C2)C3)[C@@H]1c1ccc(CO)cc1", "composite z-score": 0.65}, {"smiles": "CC1=C2[C@@H](CCc3ccccc3)OB(O)C[C@@H]2n2c(=O)n(-c3ccccc3)c(=O)n2C1", "composite z-score": 0.537}, {"smiles": "CCOC(=O)C[C@H]1[C@H](OC(=O)Cc2ccc3c(c2)OCO3)[C@@H](NC(=O)C2CCCCC2)c2cc(OCCCO)ccc2N1C(=O)Cc1ccc(OC)cc1", "composite z-score": -0.054}, {"smiles": "O=C(CS)NCCCCCCNC(=O)[C@H]1C[C@H]2C(=O)NCC(=O)N2[C@H]1c1ccc(O)cc1", "composite z-score": 1.22}, {"smiles": "C[N+](C)(C)CCCCCCNC(=O)[C@H]1C[C@H]2C(=O)N3CCC[C@H]3C(=O)N2[C@H]1c1ccc(O)cc1", "composite z-score": 1.96}, {"smiles": "C[C@H]1NC(=O)[C@H](Cc2ccccc2)NC(=O)[C@@]23C(=O)N[C@@H](Cc4ccccc4)C2[C@H](C)[C@@]2(C)O[C@H]2C3/C=C/C/C=C\\CNC1=O", "note": "(stereo partly drawn)", "composite z-score": -0.547}, {"smiles": "CS(=O)(=O)CCOC(=O)C1=CC(c2ccc(CO)cc2)=CC(C2CC2)N(Cc2cc3c(cc2Br)OCO3)C=C1C(=O)OCCS(C)(=O)=O", "note": "(stereo not drawn)", "composite z-score": 1.78}, {"smiles": "[N-]=[N+]=NCc1ccccc1C[C@@]1(C(=O)N2CCOCC2)N=C(c2ccc(OCCCO)cc2)O[C@@H]1c1ccccc1CN=[N+]=[N-]", "composite z-score": 1.91}, {"smiles": "CN1C=C(C(=O)OCCS(C)(=O)=O)C(C(=O)OCCS(C)(=O)=O)=CC(CCCO)=CC1C1CC1", "note": "(stereo not drawn)", "composite z-score": 1.04}, {"smiles": "C=CCOC(=O)[C@H]1[C@@H]2C(=O)O[C@@H](c3ccccc3)[C@@H](c3ccccc3)N2[C@@H](c2ccc(OCCOC(=O)[C@@H]3C[C@@H]4C(=O)NCC(=O)N4[C@@H]3c3ccc(O)cc3)cc2)[C@]12C(=O)Nc1ccccc12", "composite z-score": -0.373}, {"smiles": "O=C1C=CC(=O)[C@@H]2CC(COc3ccccc3)=C3[C@@H](CCc4ccccc4)OB(O)C[C@@H]3[C@H]12", "composite z-score": -0.18}, {"smiles": "CCOC(=O)C1=C[C@@H](C(C)C)N(S(=O)(=O)c2ccc(C)cc2)[C@H]1c1ccc(C(C)C)cc1", "composite z-score": 0.609}, {"smiles": "CCOC(=O)C[C@H]1[C@H](OC(=O)c2ccc(-c3ccccc3)cc2)[C@@H](NC(=O)c2ccc3ccccc3c2)c2cc(OCCCO)ccc2N1C(=O)Cc1ccc(OC)cc1", "composite z-score": 0.15}, {"smiles": "CCOC(=O)C[C@H]1[C@H](OC(=O)c2ccccc2-c2ccccc2)[C@@H](NC(=O)c2ccc3ccccc3c2)c2cc(OCCCO)ccc2N1C(=O)c1ccc2ccccc2n1", "composite z-score": 0.0753}, {"smiles": "COCCOC(=O)N1C(=O)[C@@]2(c3cc(C#CC4=CCCCC4)ccc31)[C@H](C(=O)NC[C@H](O)c1ccccc1)[C@H]1C(=O)O[C@H](c3ccccc3)[C@H](c3ccccc3)N1[C@@H]2c1ccc(O)cc1", "composite z-score": 0.996}, {"smiles": "C=C(COC)C(=O)CC[C@H](OC(C)=O)c1cccc(OCCO)c1", "composite z-score": -0.13}, {"smiles": "N[C@@H](Cc1ccccc1)Cn1cc(-c2ccccc2)nn1", "composite z-score": 0.429}, {"smiles": "O=C1O[C@@H](c2ccccc2)[C@@H](c2ccccc2)N2[C@@H](c3ccc(OCCO)cc3)[C@]3(C(=O)Nc4ccc(C#CC5=CCCCC5)cc43)[C@@H](C(=O)O)[C@H]12", "composite z-score": 1.59}, {"smiles": "COCCOC(=O)N1C(=O)[C@@]2(c3cc(C#CCC(C(=O)OC)C(=O)OC)ccc31)[C@H](C(=O)N1CCCCCCC1)[C@H]1C(=O)O[C@H](c3ccccc3)[C@H](c3ccccc3)N1[C@@H]2c1ccc(OCCO)cc1", "composite z-score": 2.11}, {"smiles": "CCCCC=C[C@@H](NC(=O)c1ccco1)c1ccccc1", "composite z-score": 0.783}, {"smiles": "C=CCC(OC(C)=O)[C@@H]1[C@@H](N(Cc2cccc3ccccc23)C(=O)c2cccc3ccccc23)c2cc(OCCCO)ccc2N1C(=O)c1ccc2ccccc2n1", "note": "(stereo partly drawn)", "composite z-score": -0.0137}, {"smiles": "COc1ccc([Si](C)(C)[C@H]2[C@H](CCn3cc(CCO)nn3)O[C@@]3(C(=O)N(Cc4ccc(N5CCOC5=O)cc4)c4ccccc43)[C@@H]2C)cc1", "composite z-score": 1.51}, {"smiles": "CC(=O)Nc1cc(Br)ccc1C(=O)O", "composite z-score": 0.541}, {"smiles": "CN1CCC(CCCO)=CC1c1ccc(CN2CCCC2)cc1", "note": "(stereo not drawn)", "composite z-score": 1.7}, {"smiles": "COCCOC(=O)N1C(=O)[C@@]2(c3ccccc31)[C@H](C(=O)Nc1nc3ccccc3s1)[C@H]1C(=O)O[C@H](c3ccccc3)[C@H](c3ccccc3)N1[C@@H]2c1ccc(OCCO)cc1", "composite z-score": 0.897}, {"smiles": "COC(=O)c1ccc(C(O)C2C=CC3C(=O)N(C)C(=O)C3N2NC(=O)OC(C)(C)C)o1", "note": "(stereo not drawn)", "composite z-score": 1.34}, {"smiles": "O=C1OCCC=C[C@H]2OC34C=CCN(Cc5ccccc5)C(=O)[C@H]3N(CCCCCCO)C(=O)[C@@H]4C12", "note": "(stereo partly drawn)", "composite z-score": 1.88}, {"smiles": "CC(C)N1C(=O)c2ccccc2[C@@H](C(=O)NCCCN(C)C)[C@@H]1c1ccc(CO)cc1", "composite z-score": 1.78}]}]}
